Test results from PubChem BioAssay.

Tested on: Human papillomavirus type 1a E7 protein (residues 1-88)
Test: HPV1a E7 small-molecule binders, primary screen, biochemical, small-molecule microarray, residues 1-88, 635 nm (AID 1129)
Conditions: small-molecule microarray binding, fluorescence 635 nm; higher = more signal

Row | Compound | composite z-score
1 | CC(C)[Si](C#C[Si](C(C)C)(C(C)C)C(C)C)(O[C@H](C)c1cn(Cc2cccc(Cl)c2)nn1)C(C)C | 1.11
2 | CC(C)(C)OC(=O)CC[C@]1(C(=O)N2CCCCC2)N=C(c2ccc(OCCCO)cc2)O[C@H]1c1ccccc1CN=[N+]=[N-] | 1.21
3 | CCOC(=O)C[C@H]1[C@H](OC(=O)Cc2ccc3c(c2)OCO3)[C@@H](NC(=O)c2ccccc2)c2cc(OCCCO)ccc2N1C(=O)c1ccc2ccccc2n1 | 0.445
4 | CC(C)CCC[C@@H](C)[C@H]1CC[C@@]2(C)C3=C(CC[C@]12C)[C@@]1(C)CC[C@H](OC(=O)c2ccc(N)cc2)C(C)(C)C1CC3 (stereo not given in full) | 0.398
5 | C=CCC(OC(C)=O)[C@@H]1[C@@H](N(Cc2cccc3ccccc23)C(=O)c2ccc(C)cc2)c2cc(OCCCO)ccc2N1C(=O)c1ccc2ccccc2c1 (stereo not given in full) | 0.133
6 | COC(=O)C(CC#Cc1ccc2c(c1)[C@]1(C(=O)N2)[C@H](c2ccccc2OCCO)N2[C@H](c3ccccc3)[C@H](c3ccccc3)OC(=O)[C@H]2[C@@H]1C(=O)Nc1nc2ccccc2s1)C(=O)OC | 1.21
7 | C=CCOC(=O)[C@@H]1[C@H]2C(=O)O[C@H](c3ccccc3)[C@H](c3ccccc3)N2[C@H](c2ccc(OCCOC(=O)[C@@H]3C[C@@H]4C(=O)N5CCC[C@H]5C(=O)N4[C@@H]3c3cccc(OCCO)c3)cc2)[C@@]12C(=O)Nc1ccc(I)cc12 | 1.07
8 | COc1ccc(C(=O)Nc2ccc(CN3C(=O)[C@]4(O[C@H](CCn5cc([C@H](O)c6ccccc6)nn5)[C@@H]([Si](C)(C)c5ccc(OC)cc5)[C@@H]4C)c4ccccc43)cc2)cc1 | -0.303
9 | CN(C)C(=O)[C@@]1(CCC(=O)OC(C)(C)C)N=C(c2ccc(OCCCO)cc2)O[C@H]1c1ccccc1N=[N+]=[N-] | 1.32
10 | COCCOC(=O)N1C(=O)[C@@]2(c3cc(C#CCCO)ccc31)[C@H](C(=O)NC[C@H](O)c1ccccc1)[C@H]1C(=O)O[C@H](c3ccccc3)[C@H](c3ccccc3)N1[C@@H]2c1ccccc1OCCO | 1.23
11 | COc1ccc([Si](C)(C)[C@H]2[C@H](CCO)O[C@@]3(C(=O)N(Cc4cccc(N5CCOC5=O)c4)c4ccccc43)[C@@H]2C)cc1 | 1.13
12 | CN(C)CCCC[C@@H]1NC(=O)[C@H]2C[C@@H](C(=O)NCCCCCCNC(=O)CS)[C@@H](c3ccc(O)cc3)N2C1=O | 0.0218
13 | CC(C)=CCCC(C)=CC(O)C1C=CC2C(=O)N(c3ccccc3)C(=O)C2N1Nc1ccc([N+](=O)[O-])cc1 (stereo not given) | 1.22
14 | COC(=O)[C@@]1(Cc2ccc(OC)cc2)[C@H]2c3cc(C(=O)N(C)C)n(Cc4cc(F)c(F)c(F)c4)c3C[C@H]2CN1C(=O)c1ccccc1 | 1.21
15 | COCCOC(=O)N1C(=O)[C@@]2(c3cc(C#CCC(C(=O)OC)C(=O)OC)ccc31)[C@H](C(=O)N1CCCCCCC1)[C@H]1C(=O)O[C@H](c3ccccc3)[C@H](c3ccccc3)N1[C@@H]2c1ccc(O)cc1 | 1.16
16 | [N-]=[N+]=Nc1ccccc1[C@H]1OC(c2ccc(OCCCO)cc2)=N[C@@]1(Cc1ccccc1)C(=O)NCc1ccccc1 | 1.2
17 | COC(=O)C(CC#Cc1ccc2c(c1)[C@]1(C(=O)N2)[C@H](c2ccc(O)cc2)N2[C@H](c3ccccc3)[C@H](c3ccccc3)OC(=O)[C@H]2[C@@H]1C(N)=O)C(=O)OC | -1.91
18 | C=CCNC(=O)[C@H]1[C@@H]2C(=O)O[C@@H](c3ccccc3)[C@@H](c3ccccc3)N2[C@@H](c2ccc(OCCO)cc2)[C@]12C(=O)N(C(=O)OCCOC)c1ccc(C#CC3=CCCCC3)cc12 | 1.2

Row | Compound | composite z-score
19 | COC(=O)[C@@]1(Cc2ccccc2)[C@H]2c3cc(C(=O)N(C)C)n(Cc4ccccn4)c3C[C@H]2CN1C(=O)c1ccccc1 | 0.827
20 | O=C(Nc1cc(Br)ccc1C(=O)NCc1cccc(O)c1)c1ccccc1 | 1.02
21 | NCCCCCCNC(=O)[C@H]1C[C@H]2C(=O)N3CCC[C@H]3C(=O)N2[C@H]1c1ccc(O)cc1 | 0.609
22 | C#CCNS(=O)(=O)N(C)C | 0.928
23 | CCCC=C(CCC)[C@@H](NS(=O)(=O)CC)c1ccccc1 | 1.18
24 | CN(C)CCCCCCNC(=O)[C@@H]1C[C@@H]2C(=O)NCC(=O)N2[C@@H]1c1ccc(O)cc1 | 1.18
25 | NC(=O)NCC#Cc1ccc2c(c1)[C@]1(C(=O)N2)[C@H](c2ccc(O)cc2)N2[C@H](c3ccccc3)[C@H](c3ccccc3)OC(=O)[C@H]2[C@@H]1C(N)=O | -1.21
26 | COCCCNC(=O)[C@@]1(C)c2ccccc2C(=O)N(c2ccc(C)cn2)[C@H]1c1ccc(CO)cc1 | -0.454
27 | COCCCNC(=O)[C@]1(Cc2ccccc2)N=C(c2ccc(OCCCO)cc2)O[C@@H]1c1ccccc1N=[N+]=[N-] | 1.22
28 | CCCC=C(CCC)[C@@H](NC(=O)Cc1ccccc1)c1ccc(C(=O)OC)cc1 | 0.821
29 | COc1ccc([Si](C)(C)[C@@H]2[C@@H](CCO)O[C@]3(C(=O)N(Cc4ccccc4)c4ccc(N5CCCCC5=O)cc43)[C@H]2C)cc1 | 1.17
30 | COc1ccc(CCNC(=O)[C@@H]2c3ccccc3C(=O)N(Cc3ccccc3)[C@H]2c2ccc(CO)cc2)cc1 | 0.529
31 | O=C(CS)NCCCCCNC(=O)[C@@H]1C[C@@H]2C(=O)N3CCC[C@H]3C(=O)N2[C@@H]1c1ccc(O)cc1 | 1.12
32 | COC(=O)[C@]1(Cc2ccccc2CN=[N+]=[N-])N=C(c2ccc(OCCCO)cc2)O[C@@H]1c1ccccc1 | -1.81
33 | COc1ccc([Si](C)(C)[C@@H]2[C@@H](CC(=O)N(CCO)Cc3ccccc3)O[C@]3(C(=O)N(Cc4ccc(N5CCOC5=O)cc4)c4ccccc43)[C@H]2C)cc1 | 0.595
34 | [N-]=[N+]=NCc1ccccc1C[C@]1(C(=O)NCCN2CCOCC2)N=C(c2ccc(OCCCO)cc2)O[C@H]1c1ccccc1 | 1.22
35 | COC(=O)[C@H]1N=C(c2ccc(OCCCO)cc2)O[C@H]1c1ccccc1CN=[N+]=[N-] | -0.189
